Compound activity from PubChem BioAssay.
NCOA2 inhibitor: human SRC2 (NCOA2) inhibition; HEK293 GAL4-SRC2 luciferase reporter, luminescence; AID 651957; actives 0.17% (n = 370,000); Q15596; inhibition, % at 9 µM;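 active = inhibition above the mean inhibition of all tested compounds plus 3 SD, set per campaign, cut at about 52% in these data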
NR2F2 inh: NR2F2 (human) inhibition, primary screen; P24468; HEK293T NGFI-A luciferase reporter, luminescence; inhibition, % at 8.6 µM; actives 0.7% (n = 370,000); AID 686940;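 active = inhibition above a per-plate cutoff, mean inhibition of test wells between control levels plus 3 SD, cut at about 38% in these data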;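 note: cells cotransfected with COUP-TFII expression vector driving the NGFI-A reporter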
Gli-Sufu antag: Gli-Sufu pathway antagonism. actives 0.74% (n = 340,000). inhibition, % at 5 µM. AID 588413. Sufu-KO-LIGHT fibroblasts, Gli luciferase reporter luminescence;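 active = inhibition above about 55%, limit read from the data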
SRC3 inh: human NCOA3 inhibition | AID 588352 | inhibition, % at 3.6 µM | actives 0.17% (n = 360,000) | Q9Y6Q9 | HEK293 GAL4-SRC3 luciferase reporter, luminescence;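 active = inhibition above a per-campaign cutoff, the mean of all compounds plus 3 SD, cut at about 60% in these data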;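 note: higher means less SRC3-driven luciferase light from the GAL4 reporter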
NCOA1 inh: human NCOA1 inhibition; Q15788; HEK293 GAL4-SRC1 luciferase reporter, luminescence; inhibition, % at 3.6 µM; actives 0.12% (n = 360,000); AID 588354;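 active = inhibition above the campaign mean plus 3 SD, with each screening campaign given its own cutoff, cut at about 60% in these data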
NR5A2 inv ag: suppresses constitutive activity of human LRH-1. actives 0.13% (n = 360,000). HEK293T StAR-luciferase reporter, LRH-1 transfected, 24 h. inhibition, % at 3.6 µM. AID 602396. O00482;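 active = inhibition above the mean inhibition of all tested compounds plus 3 SD, cut at about 73% in these data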
Target sequence (O00482 whole entry, looked up): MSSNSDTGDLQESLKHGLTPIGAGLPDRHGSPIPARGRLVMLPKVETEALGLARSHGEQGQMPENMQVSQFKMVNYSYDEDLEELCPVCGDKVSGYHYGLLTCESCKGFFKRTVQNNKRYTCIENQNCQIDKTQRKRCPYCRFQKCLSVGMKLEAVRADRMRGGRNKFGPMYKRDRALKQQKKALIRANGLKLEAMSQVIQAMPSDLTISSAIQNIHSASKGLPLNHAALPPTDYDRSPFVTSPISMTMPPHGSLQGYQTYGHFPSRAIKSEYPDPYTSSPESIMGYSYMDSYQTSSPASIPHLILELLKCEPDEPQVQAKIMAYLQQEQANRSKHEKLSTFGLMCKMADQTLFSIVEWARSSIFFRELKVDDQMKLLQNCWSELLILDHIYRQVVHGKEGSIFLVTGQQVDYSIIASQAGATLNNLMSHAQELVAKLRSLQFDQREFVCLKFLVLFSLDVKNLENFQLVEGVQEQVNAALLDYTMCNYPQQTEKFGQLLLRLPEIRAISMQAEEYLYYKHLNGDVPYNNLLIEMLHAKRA
Gli antag conf: Gli-SUFU antagonism confirmation, single concentration. inhibition, % at 5 µM. actives 40% (n = 2,500). AID 602428. shares compounds with Gli-Sufu antag. Sufu-KO-LIGHT cells, Gli luciferase reporter, luminescence;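 active = mean inhibition at 5 µM reaching about 45%, limit read from the data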
SufuKO cytotox: counter-screen for Gli-SUFU antagonists: cytotoxicity; shares compounds with Gli-Sufu antag; Sufu-KO-LIGHT cells cytotoxicity, ATP luminescence; cytotoxicity, % at 5 µM; actives 32% (n = 2,500);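 active = mean cytotoxicity at 5 µM above about 25%, limit read from the data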;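 note: cells exposed to compound overnight for roughly 16 to 18 hours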
Wnt3a cs: Wnt3a reporter inhibition counter-screen; inhibition, % at 6.25 µM; Wnt-LIGHT cells, Wnt3a-driven luciferase reporter, luminescence; shares compounds with Gli-Sufu antag; actives 20% (n = 2,500);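 active = mean inhibition above about 25%, limit read from the data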
Of the large screens only hits and unclear results are named; the others gave an inactive call (follow-up assays come after a bar, where shown). Sampled rows, rich in hits. Any-hit rate of the full collection: about 1.3%.

COc1cccc(C2=NCCc3cc4c(cc32)OCO4)c1OC	none
CCCCC(=O)NC(c1ccc(Cl)cc1)c1ccc2cccnc2c1O (stereo unspecified)	Gli-Sufu antag 89, NR5A2 inv ag 84 | Gli antag conf 88 | SufuKO cytotox 37 | Wnt3a cs 88
Nc1ccc(O)cc1C(=O)OCC(=O)c1ccc(C2CCCCC2)cc1	Gli-Sufu antag 66 | Gli antag conf 66 | SufuKO cytotox 33 | Wnt3a cs 29
S=c1[nH]nc(CSCCOc2ccc(Cl)cc2Cl)o1	none | Gli antag conf inactive | SufuKO cytotox inactive | Wnt3a cs inactive
O=C(NC(=S)Nc1ccccc1O)c1cccnc1	Gli-Sufu antag 82 | Gli antag conf inactive | SufuKO cytotox inactive | Wnt3a cs inactive
O=C(OC12CCCN(C1)/C(=C/c1ccccc1)C2)c1ccccc1 (stereo unspecified)	none (no result: Gli-Sufu antag, SRC3 inh, NCOA1 inh, NR5A2 inv ag)
CCOc1ccc(C=Nn2c(-c3ccc(F)cc3)n[nH]c2=S)cc1	none (no result: Gli-Sufu antag, SRC3 inh, NCOA1 inh, NR5A2 inv ag)
CC(=O)NC(c1ccc2ccccc2c1)c1ccc2cccnc2c1O (stereo unspecified)	Gli-Sufu antag 92, NR5A2 inv ag 90 | Gli antag conf 83 | SufuKO cytotox 40 | Wnt3a cs 78
CC1=C(C(=O)OC2CCCCC2)C(c2ccc(O)cc2)NC(=O)N1 (stereo unspecified)	Gli-Sufu antag 96 | Gli antag conf inactive | SufuKO cytotox inactive | Wnt3a cs inactive
C=Cc1ccc(Cn2c(C)c(C(=O)NCc3ccc(Cl)c(Cl)c3)sc2=O)cc1	none (no result: Gli-Sufu antag)
O=C(N[C@H](Cc1ccccc1)C(=O)NCc1cccc2ccccc12)[C@H]1O[C@@H](n2ccc(=O)[nH]c2=O)[C@H](O)[C@@H]1O	none (no result: Gli-Sufu antag, SRC3 inh, NCOA1 inh, NR5A2 inv ag)
CN1CCN(Cc2cccc(Oc3ccccc3)c2)CC1	none
COc1c(Cl)ccc(Cl)c1C(=O)NCc1ccco1	none | Gli antag conf inactive | SufuKO cytotox inactive | Wnt3a cs inactive
CCOc1cc(CN2CCN(CCc3ccccc3)C(CCO)C2)ccc1OC (stereo unspecified)	Gli-Sufu antag 61 | Gli antag conf inactive | SufuKO cytotox inactive | Wnt3a cs inactive
O=C(c1ccc(S(=O)(=O)N2CCCCCC2)cc1)N1CCN(Cc2ccccc2)CC1	none
COc1cc(NC(c2ccccc2)c2ccccc2)cc(OC)c1OC	none | Gli antag conf inactive | SufuKO cytotox inactive | Wnt3a cs inactive
O=C(Cc1ccc(Cl)cc1)N1CCN(c2ccccc2)CC1	none | Gli antag conf inactive | SufuKO cytotox inactive | Wnt3a cs inactive
Cc1cc(C)nc(N2CCN(C(=O)CSc3nc4ccccc4nc3N3CC(C)OC(C)C3)CC2)n1 (stereo unspecified)	none (no result: Gli-Sufu antag, SRC3 inh, NCOA1 inh, NR5A2 inv ag)
CCCC(=O)NC(c1ccc(C)cc1)c1ccc2cccnc2c1O (stereo unspecified)	Gli-Sufu antag 89, SRC3 inh 68, NCOA1 inh 65, NR5A2 inv ag 85 (no result: NCOA2 inhibitor, NR2F2 inh) | Gli antag conf 85 | SufuKO cytotox 50 | Wnt3a cs 87
CN(C)c1nc2c(N)ncnc2n1C1OC(CO)C(O)C1O (stereo unspecified)	none
C=C(C)CSc1nnc([C@@H](NC(=O)OC(C)(C)C)C(C)CC)o1 (stereo partly specified)	Gli-Sufu antag 94 | Gli antag conf inactive | SufuKO cytotox inactive | Wnt3a cs inactive
CCOc1ccc(OCc2ccc(C(=O)N/N=C(\C)c3ccccn3)cc2)cc1	Gli-Sufu antag 83 | Gli antag conf 91 | SufuKO cytotox 42 | Wnt3a cs 72
CC(C(=O)NCCS(=O)(=O)c1ccc(Cl)cc1)S(=O)(=O)c1ccc(Cl)cc1 (stereo unspecified)	Gli-Sufu antag 72 | Gli antag conf inactive | SufuKO cytotox inactive | Wnt3a cs inactive
CCC1CCc2sc(C(=O)Nc3cc(S(=O)(=O)N4CCOCC4)ccc3OC)cc2C1 (stereo unspecified)	none (no result: NCOA2 inhibitor, Gli-Sufu antag, SRC3 inh, NCOA1 inh, NR5A2 inv ag)
CCOC(=O)CC[C@H]1CC[C@]2(CCCN(C(=O)c3ccco3)C2)O1	none (no result: Gli-Sufu antag, SRC3 inh, NCOA1 inh, NR5A2 inv ag)
O=c1[nH]c(C2CCN(S(=O)(=O)c3ccc(C(F)(F)F)cc3)CC2)nc2c1nnn2Cc1cccc(F)c1	Gli-Sufu antag 56 | Gli antag conf inactive | SufuKO cytotox 25 | Wnt3a cs inactive
COc1ccc(Nc2c3ccccc3nc3ccccc23)cc1	none | Gli antag conf 56 | SufuKO cytotox 31 | Wnt3a cs inactive
Nc1cc2nc[nH]c2cc1N	Gli-Sufu antag 62.6 | Gli antag conf inactive | SufuKO cytotox inactive | Wnt3a cs inactive
CSc1ccc(Cn2c(C)c(C(=O)NCc3ccc(C(C)C)cc3)sc2=O)cc1	none (no result: Gli-Sufu antag)
Cc1c(C(=O)OCC(=O)N2CC(=O)Nc3ccccc32)oc2ccccc12	Gli-Sufu antag 94 | Gli antag conf inactive | SufuKO cytotox inactive | Wnt3a cs inactive
COCC(C)n1c(C)cc(C(=O)CSc2nc(C)c(C)c(C)n2)c1C (stereo unspecified)	none
COC(=O)[C@]12C[C@H](CC(=O)NCc3cccs3)C(=O)N(Cc3ccco3)C1=C[C@H](COCc1ccccc1)O[C@@H]2C	none (no result: Gli-Sufu antag, SRC3 inh, NCOA1 inh, NR5A2 inv ag)
CCOC(=O)[C@]12CCCC3=C1N(CCC3)C(=O)[C@@H](CC(=O)NCCC(C)C)C2	none (no result: Gli-Sufu antag, SRC3 inh, NCOA1 inh, NR5A2 inv ag)
CSCCC(NC(=O)c1cccc(S(=O)(=O)N2CCOCC2)c1)C(=O)Nc1ccc(F)cc1 (stereo unspecified)	Gli-Sufu antag 68 | Gli antag conf inactive | SufuKO cytotox inactive | Wnt3a cs inactive
Nc1ncnc2c1ncn2[C@@H]1O[C@H](C(=O)N[C@@H](CCc2ccccc2)C(=O)N2CCN(C(=O)N3CCCCC3)CC2)[C@@H](O)[C@H]1O	none (no result: Gli-Sufu antag, SRC3 inh, NCOA1 inh, NR5A2 inv ag)
O=C(CCc1nc2sc3c(c2c(=O)[nH]1)CCCC3)Nc1cccc(Cl)c1	Gli-Sufu antag 70 | Gli antag conf inactive | SufuKO cytotox inactive | Wnt3a cs inactive
CCN1/C(=C/C(=O)c2ccco2)Sc2ccccc21	none
COc1cnc(SCC(=O)O)[nH]c1=O	Gli-Sufu antag 62 | Gli antag conf inactive | SufuKO cytotox inactive | Wnt3a cs inactive
CCOc1ccc(NC(=O)NCCCn2c(C)nc3cc(C)c(C)cc32)cc1	none
COc1ccc(N2CCN(C3CCCN(C(=O)c4ccoc4)C3)CC2)cc1 (stereo unspecified)	Gli-Sufu antag 55 | Gli antag conf inactive | SufuKO cytotox inactive | Wnt3a cs inactive
Cc1nc2ccccc2c2oc(C(=O)N3CCN(c4ccc([N+](=O)[O-])cc4)CC3)cc12	Gli-Sufu antag 59 | Gli antag conf inactive | SufuKO cytotox 28 | Wnt3a cs inactive
Cc1ccc(NC(=O)[C@@H]2CC(=O)O[C@@H]2c2ccccc2)c(C)c1	none (no result: Gli-Sufu antag, SRC3 inh, NCOA1 inh, NR5A2 inv ag)
O=C(Cn1nnc(-c2ccccc2)n1)N/N=C/c1cccc([N+](=O)[O-])c1	none | Gli antag conf inactive | SufuKO cytotox inactive | Wnt3a cs inactive
CCCC(=O)NC(c1ccc(Cl)cc1)c1ccc2cccnc2c1O (stereo unspecified)	Gli-Sufu antag 86, NR5A2 inv ag 77 | Gli antag conf 82 | SufuKO cytotox 35 | Wnt3a cs 71
